From PubChem
Only some compounds are listed: those with a hit (about 1.6% of all), similar ones and a draw of the others.
KCNQ2 inh: blocks the rat KCNQ2 potassium channel; O88943; CHO-K1 KCNQ2, FluxOR thallium flux, 20 min; active compounds read low; B-score at 10 µM; 310,000 compounds, 1.1% hits; AID 2156;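 active = fluorescence ratio B-score at most minus 3 library SDs, with starting brightness B-score within 2 library SDs, cut at about -5.5 in these data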
Target sequence (O88943 whole entry, looked up): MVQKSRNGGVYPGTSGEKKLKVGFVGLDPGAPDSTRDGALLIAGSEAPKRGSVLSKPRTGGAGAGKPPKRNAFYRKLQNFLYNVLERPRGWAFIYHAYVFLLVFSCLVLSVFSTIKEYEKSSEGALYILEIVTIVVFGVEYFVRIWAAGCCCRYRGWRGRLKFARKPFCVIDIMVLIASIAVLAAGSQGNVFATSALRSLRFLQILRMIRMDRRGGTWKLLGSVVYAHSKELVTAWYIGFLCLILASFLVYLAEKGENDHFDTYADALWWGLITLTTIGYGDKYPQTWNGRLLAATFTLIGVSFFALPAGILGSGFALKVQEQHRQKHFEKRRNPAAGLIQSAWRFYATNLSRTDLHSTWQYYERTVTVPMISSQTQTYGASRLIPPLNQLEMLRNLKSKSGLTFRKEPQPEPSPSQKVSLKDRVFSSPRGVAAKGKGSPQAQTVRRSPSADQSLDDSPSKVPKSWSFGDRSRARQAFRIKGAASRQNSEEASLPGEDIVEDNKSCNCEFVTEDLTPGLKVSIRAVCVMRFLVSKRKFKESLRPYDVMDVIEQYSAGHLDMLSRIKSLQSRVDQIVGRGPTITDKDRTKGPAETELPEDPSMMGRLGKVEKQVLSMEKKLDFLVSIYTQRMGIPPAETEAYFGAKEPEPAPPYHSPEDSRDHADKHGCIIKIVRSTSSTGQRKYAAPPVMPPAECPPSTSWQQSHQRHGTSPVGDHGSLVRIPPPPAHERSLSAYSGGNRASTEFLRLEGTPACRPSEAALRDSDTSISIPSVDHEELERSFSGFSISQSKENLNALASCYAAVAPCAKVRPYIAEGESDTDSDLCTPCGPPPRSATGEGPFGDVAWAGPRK
KCNQ2 enhance: enhances the rat KCNQ2 potassium channel | O88943 | CHO-K1 KCNQ2, FluxOR thallium flux fluorescence; active compounds read high | B-score at 10 µM | 310,000 compounds, 0.54% hits;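 active = fluorescence ratio B-score at least 3 SD of library B-scores, with initial fluorescence B-score within 3 of them, cut at about 5.3 in these data; same plate scores as AID 2156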;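 note: B-score of peak minus minimum over baseline fluorescence ratio after K+ and Tl+ stimulus; positive B-score means potentiation of KCNQ2 with more thallium influx and brighter signal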
KCNQ2 inh conf: confirmation of rat KCNQ2 potassium channel inhibitors; shares compounds with KCNQ2 inh; 1,000 compounds, 57% hits; KCNQ2-expressing cells, thallium flux, inhibition; active compounds read low; AID 493025; activity change, negative = inhibition, % at 10 µM
KCNQ1 spec: KCNQ2 inhibitor that also affects human KCNQ1 channel | shares compounds with KCNQ2 inh | KCNQ1-expressing cells, FluxOR thallium flux fluorescence; active compounds read low | 1,000 compounds, 15% hits | activity change, negative = inhibition, % at 10 µM;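 active = activity change at least 3 SD of negative controls below their mean in both duplicate wells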;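 note: CHO cells stably transfected with KCNQ1 and depolarized by potassium stimulus; peak minus minimum fluorescence over baseline after thallium addition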
CHO parental ctr: activity in parental CHO cells lacking KCNQ2; shares compounds with KCNQ2 inh; thallium flux counter-screen; active compounds read low; activity change, % at 10 µM; 1,000 compounds, 14% hits
KCNQ2 inh confirm: confirmation of rat KCNQ2 potassium channel inhibitors. shares compounds with KCNQ2 inh. KCNQ2-expressing cells, automated patch clamp current. calls only at 10 µM. 550 compounds, 49% hits. AID 588531
Numbers stand for hits; – = inactive; · = no result shown; + = active, no number. Unless noted, the rule behind the calls is not given here.

SMILES	KCNQ2 inh	KCNQ2 enhance	KCNQ2 inh conf	KCNQ1 spec	CHO parental ctr	others
COc1cc(/C=C/C(=O)Nc2cc(S(=O)(=O)N3CCOCC3)ccc2N2CCCC2)cc(OC)c1OC	–	·	·	·	·
CN1/C(=C\C(=S)NC(=O)c2cccc(Br)c2)C(C)(C)c2ccccc21	-7.84	–	-22.0%	–	–	KCNQ2 inh confirm=+
COc1ccc(Cl)cc1C(=O)NNC(=O)CSc1nnnn1C	–	–	·	·	·
CC1CCc2c(sc(NC(=O)c3cccs3)c2C(=O)O)C1 (stereo not given)	–	–	·	·	·
CCCn1c(CNC(=O)Cc2ccccc2)nc2ccccc21	-6.74	–	–	–	–
Cc1ccc(-c2cc(C(=O)Nc3cccnc3)c3ccccc3n2)s1	-7.9	–	-18%	–	–
Cc1ccc(CC(=O)Nc2nnc(-c3ccc(F)cc3)o2)c(C)c1	–	–	·	·	·
Clc1cccc(Cl)c1CSc1cc2c(nn1)-c1ccccc1CC2	-8.5	–	–	–	–
CCOC(=O)N1CCN(c2nc(-c3ccccc3)c3ccccc3n2)CC1	–	·	·	·	·
O=C(CSc1nc2ccccc2n1Cc1ccccc1)N/N=C/c1ccccc1C(=O)O	–	–	·	·	·
Cc1onc(-c2ccccc2Cl)c1C(=O)NCCn1c(C)cc2ccccc21	-11.9	–	-35.5%	–	–	KCNQ2 inh confirm=+
COc1ccc(C(=O)C/C(=C\C(=O)c2ccc(C)cc2)c2ccccc2)cc1	-7.67	–	–	–	–
CSc1nc(Cl)c(Cc2ccc(OCC(C)C)cc2)c(N2CCOCC2)n1	-6.8	–	-24%	–	–	KCNQ2 inh confirm=–
COc1ccccc1COc1ccc2c(C)c(CC(=O)O)c(=O)oc2c1C	–	·	·	·	·
COc1cc2ccc3c(CCN(C)C)cc(OC)c(OC)c3c2cc1OC	–	–	·	·	·
CN1CCN(C2=Cc3ccc(Cl)cc3Sc3ccc(F)cc32)CC1	–	·	·	·	·
CC1CCC(NC(=O)CCS(=O)(=O)c2ccc3c(c2)oc(=O)n3C)CC1 (stereo not given)	–	–	·	·	·
c1ccc(CCNc2ncnc3ccccc23)cc1	–	·	·	·	·
O=C(CSc1nnc(-c2ccco2)n1Cc1ccco1)NCc1cccs1	–	–	·	·	·
Cc1ccc(/C(N)=N/OC(=O)Cc2ccccc2)cc1	–	·	·	·	·
CC(C)(C)[C@H]1CCC(=O)N([C@H](CN=[N+]=[N-])Cc2ccccc2)CC1	–	·	·	·	·
Cc1ccccc1C(=O)N1CCN(C(c2ccccc2)c2ccccc2)CC1	–	·	·	·	·
COc1ccc(C2CC(=O)c3c(O)cc(O)cc3O2)c(CC=C(C)C)c1OC (stereo not given)	-13	–	-34%	–	–	KCNQ2 inh confirm=+
CN(C1=C(NC(=O)c2ccccc2)C(=O)c2ccccc2C1=O)C1CCS(=O)(=O)C1 (stereo not given)	–	–	·	·	·
O=C(CCN1CCOCC1)c1ccccc1	-9.89	–	–	–	–
SMILES	KCNQ2 inh	KCNQ2 enhance	KCNQ2 inh conf	KCNQ1 spec	CHO parental ctr	others
O=C(CCN1CCN(c2ccccc2F)CC1)c1ccc(Br)cc1	-8.54	–	–	–	–
Cc1cc(C)c(NC(=O)/C(=C/c2ccccc2)c2ccccc2)c(C)c1	-7.48	–	–	–	–
CCn1nc(NC(=O)c2ccccn2)c2cc3cc(C)ccc3nc21	–	–	·	·	·
CN(CC1COc2ccccc2O1)C(=S)Nc1ccccc1 (stereo not given)	–	·	·	·	·
COC(=O)C1=C(C)N(c2ccc(OC)c(OC)c2)C(=O)/C1=C\c1ccco1	–	–	·	·	·
Cc1cc(C)c(NC(=O)/C=C\C(=O)O)c(Cl)c1	–	·	·	·	·
CCOc1cccc(N(C(=O)CCC(=O)Nc2cc(C)on2)C(C(=O)NC(C)(C)C)c2ccc(OC)cc2)c1 (stereo not given)	–	·	·	·	·
CCc1ccc(C(C)NC(=O)C2(C)CC2(Br)Br)cc1 (stereo not given)	–	–	·	·	·
CC1CCCC(C)N1/N=C/c1cc(Br)cc(Br)c1O (stereo not given)	–	·	·	·	·
COCCCNC(=S)N1CCN(c2nc(-c3ccccc3)cs2)CC1	–	–	·	·	·
CC(C)[C@H](NC(=O)N1CCn2c1nc1ccccc12)C(=O)NCc1ccccc1Cl	-8.1	–	-34%	-32%	-24%	KCNQ2 inh confirm=+
Cn1cnnc1Sc1ccc(C(=O)OCC(=O)NC2CC2)cc1[N+](=O)[O-]	–	–	·	·	·
COc1ccc2oc(C(=O)N3CCN(C(c4ccccc4)c4ccccc4)CC3)c(C)c2c1	-10	–	–	–	–
CCc1ccc(NC(=O)CSCCO)cc1	–	–	·	·	·
c1ccc(-c2nc(-c3nccc4ccccc34)oc2-c2ccccc2)cc1	-8.61	–	–	–	–
CC(NC(=O)Nc1ccc(Cl)cc1)c1ccc2c(c1)OCO2 (stereo not given)	–	·	·	·	·
CSCCC(NC(=O)c1ccc(Cl)cc1)C(=O)O (stereo not given)	–	–	·	·	·
CCN1CCN(CCNC(=O)c2ccc(/C=C3/Sc4ccccc4N(Cc4ccccc4C)C3=O)cc2)CC1	-13.2	–	–	–	–
O=S(=O)(c1ccc(F)cc1)N1CCC2(CC1)OCCN2S(=O)(=O)c1cccs1	–	–	·	·	·
COc1cccc(NC(=O)NCCCCc2ccccc2)c1	–	–	·	·	·
Cc1c(C)n(CCN(C)C)c2ccc(C(=O)OCCN(C)C)cc12	–	–	·	·	·
CCN(Cc1ccccc1)C(c1ccncc1)c1nnnn1C(C)(C)C (stereo not given)	–	·	·	·	·
CN(C)S(=O)(=O)c1ccc(N2CCCC2)c(C(=O)NNC(=O)c2ccc(Br)cc2)c1	-10	–	-24%	–	–	KCNQ2 inh confirm=+
COc1ccc(OC)c(/C=C/C(=O)N2CCCc3ccccc32)c1	-7.02	–	-38.0%	–	–	KCNQ2 inh confirm=–
CCN1CCN(c2nc(C)c3c(n2)CC(C)CC3=O)CC1 (stereo not given)	–	–	·	·	·
SMILES	KCNQ2 inh	KCNQ2 enhance	KCNQ2 inh conf	KCNQ1 spec	CHO parental ctr	others
COc1ccccc1N1CCN(/N=C/c2cccc(Cl)c2)CC1	-7	–	-30%	–	–	KCNQ2 inh confirm=+
C=CCN1C(=O)CS/C1=N\N=C\c1cccc([N+](=O)[O-])c1	–	·	·	·	·
Cc1[nH]n(-c2ccccc2)c(=O)c1C(c1ccccc1[N+](=O)[O-])C(C#N)C#N (stereo not given)	–	·	·	·	·
CC(C)(C)NC(=O)CN(C(=O)c1snc(C(=O)NC2CCCCC2)c1N)c1ccc(F)cc1	–	·	·	·	·
CN(C)S(=O)(=O)c1ccc(C(=O)OCC2CCCO2)cc1 (stereo not given)	–	·	·	·	·
COc1cc(CNCCO)cc(Cl)c1OCc1ccc(Cl)cc1Cl	-9.76	–	-41.0%	-31.0%	-31.0%	KCNQ2 inh confirm=–
N#Cc1ccc(/C=C/C(=O)c2cccnc2)cc1	-11	–	-29%	–	–	KCNQ2 inh confirm=–
CCN(CC)CCOC(=O)c1ccc(NC(=O)c2ccc(Cl)c(S(=O)(=O)N3CCCCCC3)c2)cc1	–	–	·	·	·
CCc1ccc(N(CC)C(=O)c2cn(C)c(=O)c3ccccc23)cc1	–	–	·	·	·
COC(=O)c1cc(-c2ccc(Br)cc2)on1	–	–	·	·	·
COc1cccc(NC(=O)C(C)SCc2ccccc2)c1 (stereo not given)	–	–	·	·	·
Clc1ccc(CSc2cc3c(nn2)-c2ccccc2CC3)cc1Cl	-8.3	–	-27%	–	–	KCNQ2 inh confirm=–
